The other results are listed elsewhere or left out. The hit rate among all sequences tested is not known here.
B1: VH:VL chains; a variant is named by its letters at X, in order (parent)
chain 1: QVQLVQSGAEVKKPGASVKVSCKASGYTFTDYXMHWVRQAPGQGLEWMGXVNPNXXXTTYNQKFEGRVTMTTDTSTSTAYMELRSLRSDDTAVYYCARXNXLDXWGQGTTVTVSS
chain 2: DIQMTQSPSSLSASVGDRVTITCSVSSSVSSIYLHWYQQKPGKAPKLLIYSTSNLASGVPSRFSGSGSGTDFTLTISSLQPEDFATYYCQVYSGYPLTFGGGTKVEIK

Variants of: B1
Experiment: yeast display scFab, FACS + sequencing
Conditions: with MET
Procedure, shortened: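 Two magnetic rounds on Protein A beads coated with HGFR-Fc, followed by FACS, were used to enrich a yeast surface scFab library mutated in the heavy-chain CDRs. FACS gated the top 50% antigen-positive cells after 3 h labelling at room temperature with 1 nM HGFR-Fc and anti-Myc in PBSB plus 1% milk. Binding to the antigen was scored positive when a sequence occurred in both antigen-positive samples from deep sequencing and negative when it occurred only in the input.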

| Variant | antigen binding call |
| --- | --- |
| VKGRADVD | no binding |
| YRGRGVGD | binds |
| FRGRGVGD | binds |
| FAGGGDGD | no binding |
| FRGRGDGD | binds |
| FAGRGVGD | no binding |
| YRGRGVGS | binds |
| SAGRGVGS | no binding |
| YTGEDAVA | no binding |
| FRGRGDVD | binds |
| FRGRGDGY | binds |
| DRGRGDVV | no binding |
| YRGRGVSS | binds |
| FRGRGDVV | binds |
| FRGKADVD | no binding |
| DGGRGDVV | no binding |
| AATTSFVV | no binding |
| YRGKGVGD | binds |
| FRGRSYVD | no binding |
| FRGRGSVD | binds |
| AATTDAGD | no binding |
| DGAKGDGV | no binding |

| Variant | antigen binding call |
| --- | --- |
| ARTRTAWY | no binding |
| SRRRGAWY | binds |
| ARRRGAWY | binds |
| YRGRGSVY | binds |
| YKGRGSVY | binds |
| SKGRSDVY | no binding |
| SKGRADVY | no binding |
| FRGRGALY | binds |
| SKGRGAVY | binds |
| VKGRTSVY | no binding |
| YTEAADGA | no binding |
| VRAGADWY | no binding |
| VAKKNASF | no binding |
| YKGRGFVY | no binding |
| FKEAGAVY | no binding |
| FRGRDYGY | no binding |
| FKGGGAVY | no binding |
| YRGRGFVY | binds |
| FRTRDSGY chain 1 V68I | no binding |
| FRGRDALY | binds |
| FKGRGAVY | binds |
| FRGRDSGY | binds |

| Variant | antigen binding call |
| --- | --- |
| ARAGSFWA | no binding |
| FRTEGSGY | binds |
| FRGGSVGY | no binding |
| FRGRGAVY | binds |
| FRGGSAVY | binds |
| FTEGDSGY | no binding |
| YKGRGSVD | binds |
| FRGRGSVY | binds |
| YRGRGVVY | binds |
| YRGANVVY | no binding |
| YAGRGDVY | no binding |
| AGRGADLS | no binding |
| YKGAGAWA | binds |
| YKGAAFWA | no binding |
| YTGTSAWA | no binding |
| YRGAGAWA | binds |
| VEGGGYSV | no binding |
| YKARTSSS | binds |
| YRARGSSS | binds |
| DAARGSSV | no binding |
| YKARGSSS | binds |
| FGAAAVGD | no binding |

| Variant | antigen binding call |
| --- | --- |
| YRAKGSAV | binds |
| YRAKGAAV | binds |
| YRARGSAV | binds |
| YKTRDDAV | no binding |
| YKEEDDAV | no binding |
| YKAKGSAV | binds |
| VEERDAVA | no binding |
| VEGTSDGD | no binding |
| VAGTGDVA | no binding |
| YTKKTFSY | no binding |
| YRGRASLY | binds |
| YGGRADVY | no binding |
| YRARSSLY | binds |
| YRGEAFLY | no binding |
| YRGRSSLY | binds |
| VKGRADLY | no binding |
| VAATGVSD | no binding |
| SGEGNSWA | no binding |
| YRGRASVV | binds |
| DARGGAVV | no binding |
| VKREASVV | no binding |
| FRRGSSVV | binds |

| Variant | antigen binding call |
| --- | --- |
| YAGRADVV | no binding |
| FKTKDSVV | no binding |
| YKGAGDVV | no binding |
| YKRGSSVV | binds |
| YKRGGAVV | binds |
| DGGENDVF | no binding |
| DTTKGDVA | no binding |
| DAARGDVV | no binding |
| VRRGSSVV | binds |
| YRRGSSVV | binds |
| VRGRSSVV | binds |
| VRGRDDVV | no binding |
| VRGRSDWV | no binding |
| VRAEASVV | no binding |
| VATGDDWV | no binding |
| SKGRSDVS | no binding |
| DRAGDAVD | no binding |
| DRAGDAVS | no binding |
| YRAGTAVS | binds |
| YRAGTAVD | binds |

From the emibetuzumab library of Makowski et al. (2022)
